Test results: ChEMBL document CHEMBL4513216, “Probing the Open Global Health Chemical Diversity Library for Multistage-Active Starting Points for Next-Generation Antimalarials” (ACS Infect Dis, 2020)
Out of some 69,000 compounds screened, about 8,600 (12%) showed an effect of 50% or more. What follows is part of a selection rich in strong results, with near analogues and random picks from the rest.

These compounds were tested on Plasmodium berghei (assay: Screen against P. berghei liver stage (PbLuc), transformed with Luciferase, at 10uM). Details: tested at 10 uM.
Format: functional, HepG2
Cc1ncncc1C(=O)N1C[C@@H]2CC[C@H]1CN(C(=O)c1ccncc1)C2 was tested, and the INHIBITION was -19.2%. With Cc1nc(C)n(CC2CCCCN2Cc2nc(-c3ccco3)no2)n1 (stereo unspecified) the INHIBITION was -12.915%. With CC(NC(=O)NCCN1CCCC1)c1nncn1C (stereo unspecified) the INHIBITION was 56.4%. Cc1c(C(=O)NCc2ccnc(OCC(F)(F)F)c2)cnn1C gave an INHIBITION of -6.11%. Work on O=C(c1cnccn1)N1CCOC2(CCCN(c3ncccc3F)C2)C1 (stereo unspecified) yielded an INHIBITION of 39.5%. CCC(C)Oc1cc(C(=O)Nc2nnc(C(C)C)[nH]2)ccn1 (stereo unspecified) gave an INHIBITION of 42.6%. CCn1ccnc1CN1CCN(C(C)C(=O)NC2CCCC2)CC1 (stereo unspecified) was tested, and the INHIBITION was 36.85%. For Cc1ccc(CN2Cc3cnn(C)c3C(COCC3CC3)C2)o1 (stereo unspecified), the INHIBITION was 54.4%. For Cc1ccc(CNCc2nnc3n2CCCC3C(F)(F)F)o1 (stereo unspecified), the INHIBITION was 4.92%. Cc1ccc(NC(=O)c2nc3c(s2)CCCN3C(C)C)cn1 was tested, and the INHIBITION was 63.5%. In the case of Cc1cccc(COC[C@@H]2CC[C@H]3[C@H](CCN3C(=O)CC3CC3)O2)n1, the INHIBITION is reported as 24.1%. COCc1csc(NC(=O)NCc2ccccn2)n1 was tested, and the INHIBITION was -3.99%. Compound CC(C)C1COC2(CCN(Cc3ccco3)CC2)C1 (stereo unspecified) has an INHIBITION of -2.35%. For c1ccc(N2CCCC3(CCN(Cc4cccs4)C3)C2)nc1 (stereo unspecified), the INHIBITION was 44.9%. CCn1c(CN2CCN(CCOC)CC2)nc2c(F)cccc21 was tested, and the INHIBITION was 46.95%. Compound Cc1ccc2c(n1)N(CCN(C)C)CCN(C(=O)c1cccs1)C2 has an INHIBITION of 74.2%. For CN1C(=O)CC(c2cnn(C)c2)C12CCN(C(=O)C1CC=CC1)CC2 (stereo unspecified), the INHIBITION was -16.5%. COc1ccccc1CCNC(=O)NCC(=O)Nc1cccnc1 was tested, and the INHIBITION was -21.8%. Work on Cc1nnc([C@@H]2C[C@H]3CN(C(=O)c4c(C)noc4C)C[C@H]3O2)[nH]1 yielded an INHIBITION of 12.7%. NC(=O)CN1CCC2(CC1)C[C@@H](O)[C@H](c1ccccc1)NC2=O showed an INHIBITION of 53.2%. In the case of CN(C)c1cccc(C2CCCN2Cc2nnnn2C2CC2)c1 (stereo unspecified), the INHIBITION is reported as 26.6%. Work on Cc1ccccc1CN1CCCC1c1cccc(Nc2nccs2)n1 (stereo unspecified) yielded an INHIBITION of 71.8%. In the case of CC1(C)O[C@@](C)([C@H]2CC3(CCN(c4cnccn4)CC3)CO2)CC[C@@H]1O, the INHIBITION is reported as 30.55%. Work on CSCCCN1C[C@H](NC(=O)c2ccc(C#N)nc2)[C@@H](C2CC2)C1 yielded an INHIBITION of 27.4%. COCC1CN(Cc2cc(C)on2)Cc2cnn(C)c21 (stereo unspecified) gave an INHIBITION of -13.7%. CS(=O)(=O)N1CC2(CCN(CC3CCCCC3)C2)Cc2ccccc21 (stereo unspecified) gave an INHIBITION of 48.2%. For Cn1cnc2c1C(COCC1CCOCC1)CN(C1CCOCC1)C2 (stereo unspecified), the INHIBITION was -0.569%. Work on CCc1ccccc1-c1cc(OC)nc(N)n1 yielded an INHIBITION of 35%. O=C(NCc1cccnc1)C1CN(c2cnc3ccccc3n2)CCN1 (stereo unspecified) gave an INHIBITION of 37.8%. For O=C(NCCNS(=O)(=O)C1CCCCC1)c1ccccc1, the INHIBITION was 15.4%. CCc1ccccc1CNC(=O)CNC(=O)C(C)(C)C showed an INHIBITION of -11.5%. CC(C)c1nnc2n1CCN(c1nc3ccccc3o1)C2 gave an INHIBITION of 16.8%. Compound O=c1[nH]cnc2c1CCN(S(=O)(=O)c1cccc(OC(F)(F)F)c1)C2 has an INHIBITION of -23.7%. For CS(=O)(=O)NC[C@@H]1OC[C@H]2CN(Cc3ccsc3)CC[C@H]21, the INHIBITION was -4.32%. Cc1ncnc2c1CCN(c1cc(C(F)(F)F)ncn1)CC2 gave an INHIBITION of -17%. Work on CN(C)c1ncc(-c2cc(C(=O)NCCO)n(CC3CC3)c2)cn1 yielded an INHIBITION of 26.3%. For Cc1csc(CN2CC(CO)Oc3ccccc32)n1 (stereo unspecified), the INHIBITION was 24.3%. In the case of c1ccc(-n2ncc(CN3CCCC3Cn3cccn3)n2)cc1 (stereo unspecified), the INHIBITION is reported as -0.75%. In the case of Cc1ccc(-n2cc(C(=O)N3CCCC(n4cccn4)C3)nn2)cc1 (stereo unspecified), the INHIBITION is reported as -2.19%. Cc1ccc(CC(=O)N2CCC(Nc3ccc(C)nn3)CC2)cn1 showed an INHIBITION of 1.78%. Cc1cnn(CC2CCCCN2C(=O)Cn2nc(C)c(Cl)c2C)c1 (stereo unspecified) showed an INHIBITION of 13.8%. Compound CC(CCc1cccc(F)c1)NC(=O)NCc1ncnn1C (stereo unspecified) has an INHIBITION of 56.4%. CC(C)C(=O)N1CCc2c(CN(C)Cc3ccco3)cncc2C1 showed an INHIBITION of -11.2%. CC1CCN(C(=O)c2sccc2-n2cnnn2)CC1 was tested, and the INHIBITION was 20.3%. In the case of CC(Nc1ncnc2sccc12)c1cnn(C)c1 (stereo unspecified), the INHIBITION is reported as 38.7%. In the case of CCc1cc(O)nc(C2CCCN2C(=O)c2cc(C)no2)n1 (stereo unspecified), the INHIBITION is reported as 26.9%. CN(CC(=O)Nc1ccccc1C(=O)NC1CC1)Cc1ccccc1Cl showed an INHIBITION of 8.08%. CC(C)[C@H]1CN(Cc2ccccc2C#N)C[C@@H]1NC(=O)C1CCOCC1 showed an INHIBITION of 45.9%. Work on O=c1[nH]c2ncccc2n1C1CCNCC1 yielded an INHIBITION of -6.18%. Cn1c(N2CC[C@H](O)C2)nc2cc(C(N)=O)ccc21 was tested, and the INHIBITION was 14.3%. With C[C@H]1CN(C(=O)c2ccoc2)C[C@@]12CCN(CCN(C)C)C2=O the INHIBITION was -80%. Fc1ccc(CN2CCO[C@H]3[C@H](OCCN4CCCC4)CC[C@@H]32)cc1 was tested, and the INHIBITION was 15.1%. Cc1cc(CN[C@@H](Cc2ccccc2)C(N)=O)c(C)s1 showed an INHIBITION of 53.3%. With COc1cccnc1-c1ccc(F)c2c1OC(CN)C2 (stereo unspecified) the INHIBITION was -66.7%. For O=C(NCC1CCCN(Cc2cccc3nonc23)C1)c1ccc[nH]1 (stereo unspecified), the INHIBITION was 70.3%. With c1coc(-c2nnc(CN(Cc3cccs3)CC3CCCO3)o2)c1 (stereo unspecified) the INHIBITION was 16.6%. For CN(Cc1ccccn1)C(=O)[C@H]1CO[C@H]2CCN(CC3CC3)C[C@H]2C1, the INHIBITION was 11.3%. Compound COCc1nc(CNC2CCCc3c2cnn3C(C)(C)C)cs1 (stereo unspecified) has an INHIBITION of 2.02%. Cn1cc(CNCCNc2ncc(Cl)cc2Cl)cn1 showed an INHIBITION of -14.5%. CC(NC(=O)Cc1ccccc1F)(C(N)=O)c1cccc(Cl)c1 (stereo unspecified) showed an INHIBITION of 32%. Cn1ncc(N2CCOC(CCNC(=O)NC(C)(C)C)C2)cc1=O (stereo unspecified) showed an INHIBITION of 71.2%. With O=C(c1cc(-c2ccccc2)nc2onc(C3CC3)c12)N1CC[C@H](O)C1 the INHIBITION was 73%. In the case of O=C(O)[C@@H]1CN(Cc2cnc(C3CCCCC3)nc2)C[C@H]1C1CC1, the INHIBITION is reported as 29.6%. For NCc1ccnc(Oc2ccccc2)c1, the INHIBITION was -18.5%. O=C(c1ccco1)N1C[C@H]2CCCN(CC3CCOCC3)[C@H]2C1 was tested, and the INHIBITION was 49.5%. Cc1cc(C(=O)N2CCC3(CC2)COCCN(c2cccnc2)C3)[nH]n1 was tested, and the INHIBITION was 24.6%.
